{
  "source": "PubChem BioAssay AID720564",
  "about": "(Broad Institute, 2013)",
  "note": "The other results are listed elsewhere or left out. Calls of active or inactive are those of the source.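 Rule for the calls: active = luminescence drop, with half-maximal potency fitted within twice the sample's top valid dose (cut at about 70 µM in these data); inactive = the rest, including signal moving the wrong way.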",
  "data": [
    {"experiment": "AlphaScreen signal interference by compounds, dose response, artefact control for ARNT/TACC3 disruptor project, biochemical, dual-tagged ARNT, dry powder (AID 720564)", "settings": "Dual-tagged His-ARNT PASB-GST AlphaScreen artifact counter-screen", "values": [
      {"molecule": "O=C(CSc1ccc(-c2ccccn2)nn1)Nc1ccccc1", "AC50": "15.3 µM (active)"},
      {"molecule": "COc1ccc(-c2nnc(NC(=O)c3ccc(S(=O)(=O)N4CCC(C)CC4)cc3)o2)cc1", "AC50": "67.7 µM (active)"},
      {"molecule": "CCCCC(=O)NC(c1ccco1)c1ccc2cccnc2c1O", "note": "(stereo not drawn)", "AC50": "13.8 µM (active)"}
    ]}
  ]
}
